Test results as given in PubChem BioAssay (EPA / NIEHS).
Calls of active or inactive are those of the source. The calls were made as follows: active = hit-call score of the fitted dose curve at least 0.9, where 1 is the maximum; inactive = score below 0.9.

What was measured:
[1] = ATG_GLI_CIS: Attagene CIS-FACTORIAL HepG2 Assay for human Zinc Finger Protein GLI1 (AID 2282945); details: HepG2, Attagene cis-factorial reporter mRNA, GLI element; actives raise or lower the signal
How it was run: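 Bidirectional curve fits relative to DMSO, using reporter mRNA levels from RT-PCR plus capillary electrophoresis. Cells were HepG2 transiently carrying cis-regulated reporter constructs, harvested 24 h after dosing.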

[2] = ATG_GRE_CIS: Attagene CIS-FACTORIAL HepG2 Assay for human Glucocorticoid Response Elements (GRE) (AID 2282947); details: HepG2 GRE cis-reporter, Attagene multiplex mRNA; actives raise or lower the signal
How it was run: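 Reporter transcripts read by RT-PCR with capillary electrophoresis fluorescence after a 24 h chemical exposure of HepG2 cells transiently transfected with multiple cis-element reporter units. Gain or loss fitted against DMSO.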

[3] = ATG_ISRE_CIS: Attagene CIS-FACTORIAL HepG2 Assay for human Interferon Regulatory Factor 1 (IRF1) binding to an Interferon-Stimulated Response Element (ISRE) (AID 2282948); details: HepG2 ISRE cis-reporter (Attagene), mRNA transcription readout; actives raise or lower the signal
How it was run: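 Multiplexed mRNA reporter readout in human liver HepG2 cells: cis-element-driven reporters transfected, compound added for 24 h, transcripts amplified, fluorescently labelled and sized by capillary electrophoresis; curve fitting bidirectional against DMSO.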

[4] = ATG_M_32_CIS: Attagene CIS-FACTORIAL HepG2 Assay for M32 Transcription Factor (Internal Marker) (AID 2282949); details: HepG2 Attagene cis-factorial M32 reporter, mRNA; actives raise or lower the signal;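 also: background control marker of the multiplexed CIS panel rather than a real target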
How it was run: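 HepG2 transfectants (cis-regulated reporter transcription units) dosed 24 h. Reporter mRNA by RT-PCR plus CE, analysed as gain or loss relative to DMSO.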

[5] = ATG_M_06_CIS: Attagene CIS-FACTORIAL HepG2 Assay for M06 Transcription Factor (Internal Marker) (AID 2282950); details: HepG2 Attagene CIS-FACTORIAL M06 internal marker reporter; actives raise or lower the signal
How it was run: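 Measured 24 h post-dosing in transiently transfected HepG2 cells, this internal-marker endpoint reports reporter mRNA via RT-PCR with fluorescent primer extension and capillary electrophoresis. DMSO served as negative control and baseline for bidirectional fitting.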

[6] = biological target: Hypoxia-inducible factor 1-alpha (Homo sapiens) (UniProt Q16665); test: ATG_HIF1a_CIS: Attagene CIS-FACTORIAL HepG2 Assay for human Hypoxia Inducible Factor 1 (HIF1A) (AID 2282951); details: HepG2 Attagene cis-factorial HIF1a reporter transcription; actives raise or lower the signal
Hypoxia-inducible factor 1-alpha (Homo sapiens), sequence (Q16665 whole entry, looked up): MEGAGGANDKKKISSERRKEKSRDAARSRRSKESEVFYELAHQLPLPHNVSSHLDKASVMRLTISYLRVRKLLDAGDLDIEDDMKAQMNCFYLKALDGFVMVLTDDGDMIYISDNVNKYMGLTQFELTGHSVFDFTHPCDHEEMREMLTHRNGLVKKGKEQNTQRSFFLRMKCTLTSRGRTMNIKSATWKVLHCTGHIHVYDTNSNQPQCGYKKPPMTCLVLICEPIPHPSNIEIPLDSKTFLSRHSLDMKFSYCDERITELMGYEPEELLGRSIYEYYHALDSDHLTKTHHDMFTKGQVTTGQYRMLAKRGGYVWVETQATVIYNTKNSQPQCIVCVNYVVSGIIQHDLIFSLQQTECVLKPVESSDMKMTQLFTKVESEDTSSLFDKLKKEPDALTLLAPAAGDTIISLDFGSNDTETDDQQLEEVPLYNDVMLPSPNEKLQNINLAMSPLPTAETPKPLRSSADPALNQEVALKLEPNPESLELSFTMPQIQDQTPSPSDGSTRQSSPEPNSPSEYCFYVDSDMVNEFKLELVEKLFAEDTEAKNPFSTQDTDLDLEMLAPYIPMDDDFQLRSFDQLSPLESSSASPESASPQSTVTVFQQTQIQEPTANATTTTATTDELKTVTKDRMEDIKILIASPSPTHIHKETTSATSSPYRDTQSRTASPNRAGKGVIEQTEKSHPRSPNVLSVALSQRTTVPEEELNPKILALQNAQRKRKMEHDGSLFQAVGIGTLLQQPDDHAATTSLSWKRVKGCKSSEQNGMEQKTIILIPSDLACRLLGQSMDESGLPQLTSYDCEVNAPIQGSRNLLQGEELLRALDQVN
How it was run: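 Fluorescence intensity of capillary-separated, 6-FAM-labelled reporter amplicons gives mRNA induction in HepG2 cells carrying transfected cis-promoter reporter units; cells exposed 24 h, responses fitted up or down from DMSO.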

[7] = biological target: Heat shock factor protein 1 (Homo sapiens) (UniProt Q00613); test: ATG_HSE_CIS: Attagene CIS-FACTORIAL HepG2 Assay for human Heat Shock Transcription Factor 1 (HSE) (AID 2282953); details: HepG2 HSE cis-reporter, Attagene RNA transcription; actives raise or lower the signal
Heat shock factor protein 1 (Homo sapiens), sequence (Q00613 whole entry, looked up): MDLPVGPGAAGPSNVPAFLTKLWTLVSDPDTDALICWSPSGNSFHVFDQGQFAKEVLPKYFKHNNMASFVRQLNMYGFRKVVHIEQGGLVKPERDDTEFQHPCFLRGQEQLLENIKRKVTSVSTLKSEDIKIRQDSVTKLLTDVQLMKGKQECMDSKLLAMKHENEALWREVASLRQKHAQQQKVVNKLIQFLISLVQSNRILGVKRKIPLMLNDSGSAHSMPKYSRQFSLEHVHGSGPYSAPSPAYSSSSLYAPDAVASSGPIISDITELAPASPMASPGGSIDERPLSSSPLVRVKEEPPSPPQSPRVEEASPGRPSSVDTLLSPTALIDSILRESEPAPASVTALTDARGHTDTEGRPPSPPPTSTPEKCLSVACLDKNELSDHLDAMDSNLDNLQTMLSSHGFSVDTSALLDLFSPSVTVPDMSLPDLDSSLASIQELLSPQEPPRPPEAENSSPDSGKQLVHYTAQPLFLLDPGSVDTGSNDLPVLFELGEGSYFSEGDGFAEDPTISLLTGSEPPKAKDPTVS
How it was run: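 Reporter mRNA induction in HepG2 is measured 24 h after dosing, using transiently transfected multiplexed cis-regulated reporter units. Signal comes from capillary electrophoresis of labelled RT-PCR products, with DMSO as negative control.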

[8] = ATG_MRE_CIS: Attagene CIS-FACTORIAL HepG2 Assay for human Metal Responsive Element (MRE) (AID 2282954); details: HepG2 MRE cis-reporter transcription, Attagene multiplex; actives raise or lower the signal
How it was run: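 Endogenous MRE-dependent transcription read as reporter mRNA in transiently transfected human HepG2 cells at 24 h. RNA reverse-transcribed, PCR-amplified, labelled and resolved by capillary electrophoresis; gain or loss relative to DMSO.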

[9] = ATG_PBREM_CIS: Attagene CIS-FACTORIAL HepG2 Assay for human Phenobarbital-responsive Enhancer Module (PBREM) (AID 2282955); details: HepG2 PBREM cis-reporter, Attagene multiplexed transcription; actives raise or lower the signal
How it was run: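 Cells were transfected with cis-element reporter units and treated for 24 h, after which RNA was extracted and reporter transcripts measured by RT-PCR and capillary electrophoresis.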

[10] = biological target: Paired box protein Pax-6 (Homo sapiens) (UniProt P26367); test: ATG_Pax6_CIS: Attagene CIS-FACTORIAL HepG2 Assay for human Paired Box 6 (PAX6) (AID 2282956); details: HepG2 CIS-FACTORIAL PAX6 reporter transcription, RNA readout; actives raise or lower the signal
Paired box protein Pax-6 (Homo sapiens), sequence (P26367 whole entry, looked up): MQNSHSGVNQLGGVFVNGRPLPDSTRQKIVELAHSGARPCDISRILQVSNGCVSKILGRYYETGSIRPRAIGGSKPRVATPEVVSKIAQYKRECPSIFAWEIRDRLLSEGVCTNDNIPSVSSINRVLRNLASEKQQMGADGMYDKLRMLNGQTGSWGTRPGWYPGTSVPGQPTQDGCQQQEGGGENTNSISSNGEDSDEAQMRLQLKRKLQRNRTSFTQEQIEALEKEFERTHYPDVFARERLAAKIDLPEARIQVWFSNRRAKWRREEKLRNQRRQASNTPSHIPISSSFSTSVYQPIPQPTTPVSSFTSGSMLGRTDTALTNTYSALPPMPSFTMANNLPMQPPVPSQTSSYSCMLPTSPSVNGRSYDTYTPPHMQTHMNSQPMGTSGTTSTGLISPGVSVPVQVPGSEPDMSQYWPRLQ
How it was run: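 Fluorescent RT-PCR products separated by capillary electrophoresis report PAX6-linked promoter mRNA in HepG2 cells 24 h post-dose. Curves fitted bidirectionally, DMSO as negative control.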

[11] = ATG_PXRE_CIS: Attagene CIS-FACTORIAL HepG2 Assay for human Pregnane X Receptor Element (PXRE) (AID 2282957); details: HepG2 Attagene CIS-FACTORIAL PXRE reporter, mRNA; actives raise or lower the signal
How it was run: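 Bidirectional activity, baselined to DMSO, derived from reporter mRNA fluorescence (RT-PCR plus capillary electrophoresis) in HepG2 cells bearing cis-promoter reporter units, 24 h exposure.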

[12] = ATG_PPRE_CIS: Attagene CIS-FACTORIAL HepG2 Assay for human Peroxisome Proliferator-activated Response Element (PPRE) (AID 2282958); details: HepG2 PPRE cis-element reporter, Attagene transcription factor profiling; actives raise or lower the signal
How it was run: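 In this cell-based multiplex, a PPRE cis element drives a reporter sequence in transiently transfected HepG2 cells. Following 24 h treatment, labeled cDNA amplicons are sized and quantified by capillary electrophoresis, with DMSO defining baseline.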

[13] = ATG_RORE_CIS: Attagene CIS-FACTORIAL HepG2 Assay for human RAR-related Orphan Receptor Element (RORE) (AID 2282959); details: HepG2 Attagene cis-factorial RORE reporter, mRNA; actives raise or lower the signal
How it was run: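 Endogenous factor activity at a cis response element is read as reporter transcript levels in HepG2 cells, 24 h post-dose. Transcripts are quantified by RT-PCR with capillary electrophoresis, and data fitted in both directions against DMSO.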

[14] = ATG_Sox_CIS: Attagene CIS-FACTORIAL HepG2 Assay for human SRY-box transcription factor (SOX) (AID 2282960); details: HepG2 Attagene cis-factorial SOX reporter, mRNA; actives raise or lower the signal
How it was run: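 Measures mRNA induction of a SOX1-associated reporter in HepG2 after 24 h dosing. Fluorescently labelled RT-PCR fragments are separated by capillary electrophoresis, and gain or loss relative to DMSO control is fitted.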

[15] = biological target: Transcription factor Sp1 (Homo sapiens) (UniProt P08047); test: ATG_Sp1_CIS: Attagene CIS-FACTORIAL HepG2 Assay for human Specificity Protein 1 (Sp1) (AID 2282961); details: HepG2 Sp1 cis-reporter transcription, actives raise or lower the signal
Transcription factor Sp1 (Homo sapiens), sequence (P08047 whole entry, looked up): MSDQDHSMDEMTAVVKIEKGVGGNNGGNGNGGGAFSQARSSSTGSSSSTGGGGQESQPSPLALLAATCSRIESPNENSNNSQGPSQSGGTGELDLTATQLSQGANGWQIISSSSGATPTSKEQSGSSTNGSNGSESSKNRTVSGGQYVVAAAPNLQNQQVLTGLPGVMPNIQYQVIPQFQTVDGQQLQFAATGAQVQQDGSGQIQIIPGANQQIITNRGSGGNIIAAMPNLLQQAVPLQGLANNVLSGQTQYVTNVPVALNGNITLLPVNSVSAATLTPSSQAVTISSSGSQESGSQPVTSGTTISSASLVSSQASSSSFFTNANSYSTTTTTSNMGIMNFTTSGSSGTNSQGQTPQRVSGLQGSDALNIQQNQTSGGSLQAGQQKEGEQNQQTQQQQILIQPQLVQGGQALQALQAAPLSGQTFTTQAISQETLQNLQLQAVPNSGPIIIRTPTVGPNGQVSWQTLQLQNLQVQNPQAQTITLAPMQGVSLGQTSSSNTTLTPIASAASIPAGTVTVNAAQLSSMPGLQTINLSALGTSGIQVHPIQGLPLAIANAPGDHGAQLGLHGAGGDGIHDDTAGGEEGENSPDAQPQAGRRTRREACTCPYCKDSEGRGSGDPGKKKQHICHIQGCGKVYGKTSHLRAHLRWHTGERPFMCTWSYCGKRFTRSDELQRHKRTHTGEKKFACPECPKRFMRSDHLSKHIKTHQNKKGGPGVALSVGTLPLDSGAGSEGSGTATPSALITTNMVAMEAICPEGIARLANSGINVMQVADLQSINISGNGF
How it was run: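 Cells: HepG2, transiently transfected with cis-regulated multiplexed reporters. Exposure: 24 h. Detection: reporter transcripts amplified, fluorescently labeled, restriction-digested and sized by capillary electrophoresis. Analysis: bidirectional fit relative to DMSO.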

[16] = ATG_SREBP_CIS: Attagene CIS-FACTORIAL HepG2 Assay for human Sterol Regulatory Element Binding (SREBP) (AID 2282962); details: HepG2 Attagene cis-factorial SREBP reporter, mRNA; actives raise or lower the signal
How it was run: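 Endogenous factor activity is measured in HepG2 through multiplexed reporter units under cis-element control. Following a 24 h incubation, reporter transcripts are reverse-transcribed, PCR-amplified and sized by capillary electrophoresis; activity is fitted in both directions relative to DMSO.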

[17] = ATG_TA_CIS: Attagene CIS-FACTORIAL HepG2 Assay for human TA Basal Promoter (AID 2282964); details: HepG2 Attagene CIS-factorial TA basal promoter reporter; actives raise or lower the signal
How it was run: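 Cis-factorial format in HepG2: reporters report endogenous factors, not chimeric Gal4 fusions. After 24 h treatment, reporter transcripts were measured by RT-PCR-capillary electrophoresis fluorescence, analysed bidirectionally versus DMSO.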

[18] = biological target: Signal transducer and activator of transcription 3 (Homo sapiens) (UniProt P40763); test: ATG_STAT3_CIS: Attagene CIS-FACTORIAL HepG2 Assay for human Signal Transducer and Activator of Transcription 3 (STAT3) (AID 2282963); details: HepG2, Attagene cis-factorial STAT3 reporter transcription; actives raise or lower the signal
Signal transducer and activator of transcription 3 (Homo sapiens), sequence (P40763 whole entry, looked up): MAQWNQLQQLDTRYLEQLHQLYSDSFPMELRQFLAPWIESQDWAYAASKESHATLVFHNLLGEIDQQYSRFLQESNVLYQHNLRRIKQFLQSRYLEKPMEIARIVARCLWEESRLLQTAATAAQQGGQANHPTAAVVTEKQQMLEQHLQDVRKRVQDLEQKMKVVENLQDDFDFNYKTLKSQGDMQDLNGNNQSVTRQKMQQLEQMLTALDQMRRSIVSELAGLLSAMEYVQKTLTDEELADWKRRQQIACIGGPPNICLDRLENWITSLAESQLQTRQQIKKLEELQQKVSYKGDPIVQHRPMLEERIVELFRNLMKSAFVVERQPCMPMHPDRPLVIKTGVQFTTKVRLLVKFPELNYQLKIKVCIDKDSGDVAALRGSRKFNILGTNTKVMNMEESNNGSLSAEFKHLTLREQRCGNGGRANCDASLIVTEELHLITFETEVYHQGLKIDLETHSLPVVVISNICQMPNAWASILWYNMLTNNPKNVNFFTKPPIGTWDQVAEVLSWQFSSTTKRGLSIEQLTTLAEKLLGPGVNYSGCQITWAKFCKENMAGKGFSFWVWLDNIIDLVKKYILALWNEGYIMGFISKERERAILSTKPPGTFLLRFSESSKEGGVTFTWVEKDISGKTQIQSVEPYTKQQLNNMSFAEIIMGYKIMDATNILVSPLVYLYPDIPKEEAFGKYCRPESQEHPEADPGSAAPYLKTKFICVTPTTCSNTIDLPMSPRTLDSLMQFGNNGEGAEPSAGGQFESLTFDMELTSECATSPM
How it was run: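 Readout is reporter transcript quantified by RT-PCR and capillary electrophoresis, with 6-FAM primer extension and HpaI digestion. Total RNA is taken 24 h after dosing transiently transfected HepG2 carrying cis-regulated reporter units. Bidirectional fit against DMSO.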

[19] = biological target: Hepatocyte nuclear factor 6 (Homo sapiens) (UniProt Q9UBC0); test: ATG_HNF6_CIS: Attagene CIS-FACTORIAL HepG2 Assay for human Hepatocyte Nuclear Factor 6 (HNF6) (AID 2282952); details: HepG2 Attagene cis-factorial HNF6 reporter transcription; actives raise or lower the signal
Hepatocyte nuclear factor 6 (Homo sapiens), sequence (Q9UBC0 whole entry, looked up, the tested form may be a part): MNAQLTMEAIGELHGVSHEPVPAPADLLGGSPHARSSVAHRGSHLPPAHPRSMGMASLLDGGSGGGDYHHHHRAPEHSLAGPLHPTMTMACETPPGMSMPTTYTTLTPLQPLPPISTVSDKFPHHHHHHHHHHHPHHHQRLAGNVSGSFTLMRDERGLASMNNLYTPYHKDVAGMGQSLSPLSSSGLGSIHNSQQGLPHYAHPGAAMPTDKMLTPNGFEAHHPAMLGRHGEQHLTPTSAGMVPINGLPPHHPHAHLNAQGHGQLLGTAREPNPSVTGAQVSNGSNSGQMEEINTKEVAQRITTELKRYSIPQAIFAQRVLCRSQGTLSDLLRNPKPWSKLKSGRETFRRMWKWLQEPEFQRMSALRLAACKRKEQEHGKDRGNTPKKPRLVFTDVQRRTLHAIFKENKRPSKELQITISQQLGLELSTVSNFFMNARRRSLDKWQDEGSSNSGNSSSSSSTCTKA
How it was run: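 Twenty-four-hour chemical treatment of reporter-transfected HepG2 cells precedes RNA isolation, DNase-treated reverse transcription and PCR of reporter sequences. Labelled fragments are sized by capillary electrophoresis and fitted bidirectionally versus DMSO.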

COC(=O)C=Cc1ccccc1
outcome [1]: inactive
outcome [2]: inactive
outcome [3]: inactive
outcome [4]: inactive
outcome [5]: inactive
outcome [6]: inactive
outcome [7]: inactive
outcome [8]: inactive
outcome [9]: inactive
outcome [10]: inactive
outcome [11]: inactive
outcome [12]: inactive
outcome [13]: inactive
outcome [14]: inactive
outcome [15]: inactive
outcome [16]: inactive

C=C(C)C1CC=C(C)CC1 (configuration not stated)
outcome [1]: inactive
outcome [3]: inactive
outcome [4]: inactive
outcome [5]: inactive
outcome [6]: inactive
outcome [7]: inactive
outcome [8]: inactive
outcome [9]: inactive
outcome [10]: inactive
outcome [11]: inactive
outcome [14]: inactive
outcome [15]: inactive
outcome [16]: inactive
outcome [17]: inactive

C=C1C[C@H]2[C@@H]3C=C(C)C4=CC(=O)CC[C@]4(C)[C@H]3CC[C@]2(C)[C@@]1(OC(C)=O)C(C)=O
outcome [1]: inactive
AC50 [2]: 0.057 µM (active)
outcome [3]: inactive
outcome [4]: inactive
outcome [5]: inactive
outcome [6]: inactive
AC50 [7]: 96.4 µM (active)
AC50 [8]: 74.1 µM (active)
AC50 [9]: 113 µM (active)
AC50 [10]: 63 µM (active)
AC50 [11]: 3.44 µM (active)
outcome [13]: inactive
outcome [14]: inactive
outcome [15]: inactive
AC50 [16]: 63 µM (active)
outcome [18]: inactive
AC50 [17]: 50.8 µM (active)

C=CCCCCCCCCO
outcome [1]: inactive
outcome [2]: inactive
outcome [3]: inactive
outcome [4]: inactive
outcome [5]: inactive
outcome [6]: inactive
outcome [7]: inactive
outcome [8]: inactive
outcome [10]: inactive
AC50 [11]: 51.6 µM (active)
outcome [12]: inactive
outcome [13]: inactive
outcome [14]: inactive
outcome [15]: inactive
outcome [16]: inactive
outcome [18]: inactive
outcome [17]: inactive

COc1ccc(-c2coc3cc(O)cc(O)c3c2=O)cc1
outcome [1]: inactive
outcome [2]: inactive
outcome [3]: inactive
outcome [4]: inactive
outcome [5]: inactive
outcome [6]: inactive
outcome [19]: inactive
AC50 [8]: 138 µM (active)
outcome [9]: inactive
AC50 [11]: 24.9 µM (active)
AC50 [12]: 100 µM (active)
outcome [14]: inactive
outcome [15]: inactive
outcome [18]: inactive
outcome [17]: inactive

C=C[C@@]1(C)CC(=O)[C@]2(O)[C@@]3(C)[C@@H](O)CCC(C)(C)[C@@H]3[C@H](O)[C@H](OC(C)=O)[C@@]2(C)O1
outcome [1]: inactive
outcome [2]: inactive
outcome [3]: inactive
outcome [4]: inactive
outcome [5]: inactive
outcome [6]: inactive
outcome [19]: inactive
outcome [8]: inactive
AC50 [9]: 0.803 µM (active)
outcome [10]: inactive
AC50 [11]: 0.433 µM (active)
outcome [12]: inactive
outcome [13]: inactive
outcome [14]: inactive
outcome [15]: inactive
outcome [16]: inactive
outcome [18]: inactive
outcome [17]: inactive

C=C(C)[C@@H]1CC=C(C)CC1
outcome [1]: inactive
outcome [3]: inactive
outcome [4]: inactive
outcome [5]: inactive
outcome [6]: inactive
outcome [19]: inactive
outcome [7]: inactive
outcome [8]: inactive
outcome [9]: inactive
outcome [10]: inactive
outcome [11]: inactive
outcome [14]: inactive
outcome [15]: inactive
outcome [16]: inactive
outcome [17]: inactive

CC1=CCC2CC1C2(C)C (configuration not stated)
outcome [1]: inactive
outcome [3]: inactive
outcome [4]: inactive
outcome [5]: inactive
outcome [6]: inactive
outcome [19]: inactive
outcome [8]: inactive
outcome [10]: inactive
AC50 [11]: 37.2 µM (active)
outcome [12]: inactive
outcome [14]: inactive
outcome [15]: inactive
outcome [16]: inactive
outcome [18]: inactive
outcome [17]: inactive
